# Data taken from article PMC7862700, “An all-to-all approach to the identification of sequence-specific readers for epigenetic DNA modifications on cytosine”.
# Key:
# Test in all cases: DAPPL (digital affinity profiling via proximity ligation, sequencing); 10 mM Tris-HCl pH 7.5, 50 mM NaCl, 1 mM DTT, 4% glycerol, room temperature, 30 min; GST-TFs on glutathione beads, 16-mer random dsDNA library, 0.1% formaldehyde crosslink after washing; high values mean tight binding
# Conditions in all cases: protein: recombinant; tags: N-terminal GST; dsDNA, one strand shown
# ERF = target: T1, ERF (Homo sapiens, UniProt P50548 1-548)
# T1 sequence: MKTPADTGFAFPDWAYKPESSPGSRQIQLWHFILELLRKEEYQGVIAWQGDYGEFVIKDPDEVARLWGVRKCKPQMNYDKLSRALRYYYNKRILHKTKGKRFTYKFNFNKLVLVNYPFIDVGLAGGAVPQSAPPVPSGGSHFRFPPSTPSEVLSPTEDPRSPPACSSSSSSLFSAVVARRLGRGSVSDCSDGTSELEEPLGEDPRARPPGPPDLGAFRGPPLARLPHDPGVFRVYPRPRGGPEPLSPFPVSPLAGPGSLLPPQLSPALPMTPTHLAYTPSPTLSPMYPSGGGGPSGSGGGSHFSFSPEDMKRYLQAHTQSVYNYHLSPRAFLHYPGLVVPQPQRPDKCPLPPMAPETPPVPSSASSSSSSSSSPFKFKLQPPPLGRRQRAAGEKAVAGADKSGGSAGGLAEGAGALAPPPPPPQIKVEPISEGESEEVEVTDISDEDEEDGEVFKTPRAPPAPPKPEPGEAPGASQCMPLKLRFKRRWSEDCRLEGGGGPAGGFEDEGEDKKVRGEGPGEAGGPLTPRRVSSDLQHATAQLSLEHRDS
# Summary of the method: (§1)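 Sequencing on an Illumina NextSeq500 followed washing, crosslinking with 0.1% formaldehyde, proximity ligation (BsaI/T4 ligase, 1 h, 37 °C) and PCR amplification of pools that had been incubated for 30 min at room temperature with 200 nmole of a random double-stranded 16-mer DNA library in Tris/NaCl/DTT/glycerol buffer. Each pool held DNA-barcoded human transcription factors, expressed in yeast as GST fusions and captured on glutathione beads, plus a tag-only sample. Binding signal is a hexamer's read frequency for a factor divided by its frequency in the tag-only sample.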
# ETV3L = target: T2, ETV3L (Homo sapiens, UniProt Q6ZN32 1-361)
# T2 sequence: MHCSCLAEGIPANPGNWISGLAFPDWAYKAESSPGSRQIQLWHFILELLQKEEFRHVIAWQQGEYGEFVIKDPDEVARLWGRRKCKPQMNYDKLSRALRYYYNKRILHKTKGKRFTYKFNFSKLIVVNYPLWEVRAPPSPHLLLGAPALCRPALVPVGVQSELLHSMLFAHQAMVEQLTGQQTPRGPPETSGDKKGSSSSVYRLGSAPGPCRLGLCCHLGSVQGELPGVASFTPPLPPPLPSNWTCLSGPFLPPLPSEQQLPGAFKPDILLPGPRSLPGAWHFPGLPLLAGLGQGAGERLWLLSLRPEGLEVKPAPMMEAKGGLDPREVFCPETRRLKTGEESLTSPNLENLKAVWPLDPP
# Summary of the method: as §1
# ETS2 = target: T3, ETS2 (Homo sapiens, UniProt P15036 1-469)
# T3 sequence: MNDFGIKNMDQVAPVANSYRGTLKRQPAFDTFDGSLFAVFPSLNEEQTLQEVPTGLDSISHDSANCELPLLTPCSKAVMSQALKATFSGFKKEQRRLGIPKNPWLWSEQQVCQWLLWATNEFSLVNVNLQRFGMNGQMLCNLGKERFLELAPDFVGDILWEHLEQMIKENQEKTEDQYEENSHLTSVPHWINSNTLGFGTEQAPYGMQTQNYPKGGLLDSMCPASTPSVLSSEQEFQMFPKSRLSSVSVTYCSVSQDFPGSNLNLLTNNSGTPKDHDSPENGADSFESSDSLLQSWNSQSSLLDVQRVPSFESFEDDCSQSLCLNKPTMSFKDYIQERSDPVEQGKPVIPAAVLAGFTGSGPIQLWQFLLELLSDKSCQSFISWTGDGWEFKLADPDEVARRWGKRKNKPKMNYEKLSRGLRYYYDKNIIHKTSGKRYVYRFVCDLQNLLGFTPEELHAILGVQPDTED
# Summary of the method: as §1
# SPDEF = target: T4, SPDEF (Homo sapiens, UniProt O95238 1-335)
# T4 sequence: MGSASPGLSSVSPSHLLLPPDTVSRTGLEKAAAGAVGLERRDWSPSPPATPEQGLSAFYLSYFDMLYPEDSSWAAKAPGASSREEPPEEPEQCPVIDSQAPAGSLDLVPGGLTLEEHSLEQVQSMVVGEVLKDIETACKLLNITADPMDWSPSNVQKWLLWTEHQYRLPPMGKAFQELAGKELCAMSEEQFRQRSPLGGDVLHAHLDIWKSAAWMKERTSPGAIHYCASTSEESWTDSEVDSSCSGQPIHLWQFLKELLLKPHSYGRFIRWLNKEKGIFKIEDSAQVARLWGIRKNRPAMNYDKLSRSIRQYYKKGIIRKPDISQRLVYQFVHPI
# Summary of the method: as §1
# ETV7 = target: T5, ETV7 (Homo sapiens, UniProt Q9Y603 1-341)
# T5 sequence: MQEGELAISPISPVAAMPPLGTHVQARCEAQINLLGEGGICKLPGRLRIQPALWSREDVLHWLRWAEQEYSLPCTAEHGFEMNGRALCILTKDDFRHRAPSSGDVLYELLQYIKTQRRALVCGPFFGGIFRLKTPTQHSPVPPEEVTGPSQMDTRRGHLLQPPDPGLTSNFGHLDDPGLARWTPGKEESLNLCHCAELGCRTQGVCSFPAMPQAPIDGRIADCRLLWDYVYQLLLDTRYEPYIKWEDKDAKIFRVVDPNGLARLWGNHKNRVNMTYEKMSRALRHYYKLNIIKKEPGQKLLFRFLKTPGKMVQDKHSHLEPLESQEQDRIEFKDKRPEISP
# Summary of the method: as §1
# ELF5 = target: T6, ELF5 (Homo sapiens, UniProt Q9UKW6-2 1-255)
# T6 sequence: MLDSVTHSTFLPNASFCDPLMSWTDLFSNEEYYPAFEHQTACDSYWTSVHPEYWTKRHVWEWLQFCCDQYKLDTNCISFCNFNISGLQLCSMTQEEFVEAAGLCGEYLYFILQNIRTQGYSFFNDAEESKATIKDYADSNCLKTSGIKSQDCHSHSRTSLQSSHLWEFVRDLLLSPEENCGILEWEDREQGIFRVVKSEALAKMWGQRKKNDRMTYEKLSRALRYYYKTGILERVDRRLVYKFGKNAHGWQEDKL
# Summary of the method: as §1
# ETV3 = target: T7, ETV3 (Homo sapiens, UniProt P41162-2 1-143)
# T7 sequence: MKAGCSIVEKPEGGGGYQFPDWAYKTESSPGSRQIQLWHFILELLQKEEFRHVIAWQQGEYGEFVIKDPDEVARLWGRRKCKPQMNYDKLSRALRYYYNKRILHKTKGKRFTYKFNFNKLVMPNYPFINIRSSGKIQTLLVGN
# Summary of the method: as §1
# ETV6 = ETV6 (Homo sapiens, UniProt P41212 1-452)
# Sequence of ETV6 (P41212 whole entry): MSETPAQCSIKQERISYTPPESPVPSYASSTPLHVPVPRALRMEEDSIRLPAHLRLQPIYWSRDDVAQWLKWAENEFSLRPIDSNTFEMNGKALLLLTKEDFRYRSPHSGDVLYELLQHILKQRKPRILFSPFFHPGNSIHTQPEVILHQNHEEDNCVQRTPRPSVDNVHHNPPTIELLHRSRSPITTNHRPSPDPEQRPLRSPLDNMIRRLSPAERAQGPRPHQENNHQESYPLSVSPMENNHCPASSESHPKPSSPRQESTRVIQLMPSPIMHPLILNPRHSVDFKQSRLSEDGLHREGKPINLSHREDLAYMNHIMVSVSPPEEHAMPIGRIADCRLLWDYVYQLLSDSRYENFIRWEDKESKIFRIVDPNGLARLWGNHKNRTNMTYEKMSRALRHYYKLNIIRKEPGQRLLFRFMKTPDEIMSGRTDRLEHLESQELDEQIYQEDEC
# Summary of the method: as §1
sequence,measurement,setting,value
CGACAC,binding signal,ERF,"1.08 fold enrichment (6-mer frequency, TF over GST control)"
same,binding signal,ETV3L,"1.21 fold enrichment (6-mer frequency, TF over GST control)"
same,binding signal,ETS2,"1.19 fold enrichment (6-mer frequency, TF over GST control)"
same,binding signal,SPDEF,"1.15 fold enrichment (6-mer frequency, TF over GST control)"
same,binding signal,ETV7,"1.16 fold enrichment (6-mer frequency, TF over GST control)"
same,binding signal,ELF5,"1.19 fold enrichment (6-mer frequency, TF over GST control)"
same,binding signal,ETV3,"1.2 fold enrichment (6-mer frequency, TF over GST control)"
same,binding signal,ETV6,"1.28 fold enrichment (6-mer frequency, TF over GST control)"
AAAGAA,binding signal,ERF,"1.27 fold enrichment (6-mer frequency, TF over GST control)"
same,binding signal,ETV3L,"1.19 fold enrichment (6-mer frequency, TF over GST control)"
same,binding signal,ETS2,"1.26 fold enrichment (6-mer frequency, TF over GST control)"
same,binding signal,SPDEF,"1.18 fold enrichment (6-mer frequency, TF over GST control)"
same,binding signal,ETV7,"1.36 fold enrichment (6-mer frequency, TF over GST control)"
same,binding signal,ELF5,"1.23 fold enrichment (6-mer frequency, TF over GST control)"
same,binding signal,ETV3,"1.2 fold enrichment (6-mer frequency, TF over GST control)"
same,binding signal,ETV6,"1.3 fold enrichment (6-mer frequency, TF over GST control)"
GTGTTC,binding signal,ERF,"1.19 fold enrichment (6-mer frequency, TF over GST control)"
same,binding signal,ETV3L,"1.14 fold enrichment (6-mer frequency, TF over GST control)"
same,binding signal,ETS2,"1.17 fold enrichment (6-mer frequency, TF over GST control)"
same,binding signal,SPDEF,"1.34 fold enrichment (6-mer frequency, TF over GST control)"
same,binding signal,ETV7,"1.11 fold enrichment (6-mer frequency, TF over GST control)"
same,binding signal,ELF5,"1.34 fold enrichment (6-mer frequency, TF over GST control)"
same,binding signal,ETV3,"1.05 fold enrichment (6-mer frequency, TF over GST control)"
same,binding signal,ETV6,"1.09 fold enrichment (6-mer frequency, TF over GST control)"
CCGGAC,binding signal,ERF,"1.4 fold enrichment (6-mer frequency, TF over GST control)"
same,binding signal,ETV3L,"1.48 fold enrichment (6-mer frequency, TF over GST control)"
same,binding signal,ETS2,"1.52 fold enrichment (6-mer frequency, TF over GST control)"
same,binding signal,SPDEF,"2.1 fold enrichment (6-mer frequency, TF over GST control)"
same,binding signal,ETV7,"1.39 fold enrichment (6-mer frequency, TF over GST control)"
same,binding signal,ELF5,"1.77 fold enrichment (6-mer frequency, TF over GST control)"
same,binding signal,ETV3,"1.6 fold enrichment (6-mer frequency, TF over GST control)"
same,binding signal,ETV6,"1.41 fold enrichment (6-mer frequency, TF over GST control)"
TAGGCT,binding signal,ERF,"1.37 fold enrichment (6-mer frequency, TF over GST control)"
same,binding signal,ETV3L,"1.16 fold enrichment (6-mer frequency, TF over GST control)"
same,binding signal,ETS2,"1.29 fold enrichment (6-mer frequency, TF over GST control)"
same,binding signal,SPDEF,"1.24 fold enrichment (6-mer frequency, TF over GST control)"
same,binding signal,ETV7,"1.35 fold enrichment (6-mer frequency, TF over GST control)"
same,binding signal,ELF5,"1.09 fold enrichment (6-mer frequency, TF over GST control)"
same,binding signal,ETV3,"1.14 fold enrichment (6-mer frequency, TF over GST control)"
same,binding signal,ETV6,"1.24 fold enrichment (6-mer frequency, TF over GST control)"
AATCAT,binding signal,ERF,"1.18 fold enrichment (6-mer frequency, TF over GST control)"
same,binding signal,ETV3L,"1.18 fold enrichment (6-mer frequency, TF over GST control)"
same,binding signal,ETS2,"1.11 fold enrichment (6-mer frequency, TF over GST control)"
same,binding signal,SPDEF,"1.07 fold enrichment (6-mer frequency, TF over GST control)"
same,binding signal,ETV7,"1.04 fold enrichment (6-mer frequency, TF over GST control)"
same,binding signal,ELF5,"1.18 fold enrichment (6-mer frequency, TF over GST control)"
same,binding signal,ETV3,"1.12 fold enrichment (6-mer frequency, TF over GST control)"
same,binding signal,ETV6,"1.16 fold enrichment (6-mer frequency, TF over GST control)"
CTGACG,binding signal,ERF,"1.17 fold enrichment (6-mer frequency, TF over GST control)"
same,binding signal,ETV3L,"1.03 fold enrichment (6-mer frequency, TF over GST control)"
same,binding signal,ETS2,"1.2 fold enrichment (6-mer frequency, TF over GST control)"
same,binding signal,SPDEF,"1 fold enrichment (6-mer frequency, TF over GST control)"
same,binding signal,ETV7,"1.07 fold enrichment (6-mer frequency, TF over GST control)"
same,binding signal,ELF5,"1.09 fold enrichment (6-mer frequency, TF over GST control)"
same,binding signal,ETV3,"1.06 fold enrichment (6-mer frequency, TF over GST control)"
same,binding signal,ETV6,"1.16 fold enrichment (6-mer frequency, TF over GST control)"
